In PubChem BioAssay (NCI) one finds growth data, which are given here for 14 compounds.

Each structure is given as a SMILES string. Compounds without any hit were thinned out: in the full panel of roughly 83,000, 20% have a hit.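 Method: cells in 96-well plates; compound added at one concentration; 48 h incubation; percent growth measured; values under 10 scored active.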 A number with no mark means an inactive call. The source made the active and inactive calls.

What all share (assay): NCI-60 one-dose screen, 48 h (100 = growth as untreated, 0 = no growth, -100 = all killed)
Settings in all cases: 10 µM unless noted

For assay [1], the system named is NCI-H23 lung.
Assay [2] concerns NCI-H226 lung.
Assay [3] deals with NCI-H322M lung.
Assay [4] has as its system HOP-62 NSCLC.
The subject of assay [5] is NCI-H460 lung.
Assay [6] has as its system HOP-92 NSCLC.
Assay [7] has as its system NCI-H522 lung.
For assay [8], the system named is A549/ATCC NSCLC.
Assay [9] relates to 786-0 renal.
Assay [10] deals with COLO 205 colon.

`C=C[C@@H]1C[C@@H]2Cc3c(C)cc(C)cc3N1O2`: the growth in assay [1] was 95%; in assay [2], 95.5%; in [3], 91.9%; in assay [4] it was 91.2%; in assay [5] it was 99.8%; in assay [6], 45.6%. Moreover, the growth in assay [7] is 99.2%; in [8] it was 95.1%; in assay [9], 105%; in [10] it was 100%.
For `NC(=S)N/N=C1\CCCC(C(F)(F)F)C1` (stereo not given), the growth was 101% in [1]; 117% in assay [2]; 101% in [3]; 107% in assay [4]; 109% in assay [5]; 96% in [6]. In addition, the growth in [7] was 94%; in assay [8], 100%; in assay [9] it was 98.9%; in assay [10], 114%.
Regarding `O=C(NS(=O)(=O)c1ccc2ccccc2c1)n1cc(-c2ccncc2)c(-c2ccc(Cl)c(O)c2)n1`, the growth in [1] was 61.5%; in assay [2], 84.9%; in assay [3], 116%; in assay [4], 92.1%; in assay [5], 89.7%; in [6], 48.1%. For the same compound, the growth was 61.5% in assay [7], 78% in assay [8], 99.1% in [9] and 105% in [10].
Take `O=S(=O)(c1ccc(OCCO)cc1)c1ccc(OCCO)cc1`: the growth in assay [1] was 106%; in assay [2] it was 106%; in [3], 91.8%; in assay [4], 114%; in assay [5], 104%; in assay [6], 87.2%. In addition, the growth in assay [7] is 82.7%; in assay [8] it was 101%; in assay [9], 112%; in [10], 132%.
In the case of `COc1ccc(-c2nc3sc(-c4cc(OC)c(OC)c(OC)c4)nn3c2/C=C2/C(=O)Nc3ccc(F)cc32)cc1`, the growth is 2.52% (active) in assay [1]; 110% in assay [2]; -59.4% (active) in assay [3]; 4.69% (active) in assay [4]; -26.6% (active) in assay [5]; -58.8% (active) in [6]. Moreover, the growth was 8.56% (active) in [7], -63.6% (active) in assay [8], -50.3% (active) in [9] and -43.8% (active) in [10].
Regarding `O=C(/C=C\c1cccc([N+](=O)[O-])c1)/C=C/c1cccc([N+](=O)[O-])c1`, the growth in assay [1] is 92.3%; in assay [2] it was 105%; in assay [3], 98.2%; in [4] it was 97.2%; in assay [5], 93.5%; in assay [6], 84.3%. The growth in assay [7] is 88.2%; in [8], 97.1%; in [9], 86.3%; in assay [10], 103%.
With `COc1ccc(OC)c(/C=C2\Oc3cc(OCCCN4CCCC4)ccc3C2=O)c1`, the growth is 80.6% in [1]; 88.7% in assay [2]; 88.9% in assay [3]; 95.6% in assay [4]; 61.3% in assay [5]; 77.6% in assay [6]. The growth in [7] is 89.6%; in [8], 81.2%; in [9], 84.2%; in assay [10], 85.6%.
On to `O=S(=O)(NCCNc1nccc(-c2c(-c3ccc(O)cc3)nc3sccn23)n1)c1cccc2ccccc12`, for which the growth was 98.1% in [1]; 102% in assay [2]; 98.1% in [3]; 106% in assay [4]; 106% in assay [5]; 94.9% in [6]. The growth in assay [7] is 91.5%; in assay [8], 98.2%; in [9] it was 96.6%; in [10], 109%.
On to `O=C1NN(C(=O)c2ccc(Cl)cc2)C(c2ccccc2)=N/C1=C\c1cn(-c2ccccc2)nc1-c1ccccc1`, for which the growth in assay [1] was 89.6%; in assay [2], 106%; in assay [3], 94.7%; in [4], 90.3%; in assay [5], 99.5%; in assay [6], 94.6%. For the same compound, the growth in assay [7] was 85%; in assay [8] it was 88%; in [9] it was 90.7%; in assay [10], 109%.
Consider `c1cc(C2=N[C@@H]3c4ccccc4C[C@@H]3O2)nc(C2=N[C@@H]3c4ccccc4C[C@@H]3O2)c1`, for which the growth in assay [1] was 98.1%; in [2], 101%; in assay [3], 107%; in assay [4], 100%; in assay [5], 109%; in [6], 101%. Also, the growth in assay [7] was 93.1%; in assay [8], 104%; in [9], 98.8%; in assay [10], 106%.
As for `O=C(O)C1CCCCN1c1nc(Cl)nc(Cl)n1` (stereo not given), the growth in assay [1] is 98.9%; in [2] it was 89.1%; in assay [3], 106%; in assay [4], 101%; in [5] it was 105%; in assay [6], 106%. Besides, the growth in [7] is 93.3%; in [8], 101%; in assay [9], 105%; in assay [10], 106%.
For `C=C1c2nc3ccccc3n2C=C(c2ccc(Cl)cc2)N1Cc1ccccc1`, the growth is 73.4% in assay [1]; 76.9% in [2]; 96% in assay [3]; 106% in assay [4]; 88.2% in assay [5]; 73.6% in assay [6]. For the same compound, the growth is 66.3% in assay [7], 70.6% in [8], 89.5% in assay [9] and 105% in assay [10].
As for `CC12CCC3C4(C)COC(c5ccccc5Cl)OC4CCC3(C)C1CC(C1=CCOC1=O)O2` (stereo not given), the growth in [1] was 52.7%; in assay [2], 59.5%; in assay [3] it was 90.2%; in assay [4], 78.3%; in [5] it was 44.1%; in assay [6], 85.7%. The growth in assay [7] is 59.4%; in assay [8], 64.1%; in assay [9] it was -89.9% (active); in assay [10], 45%.
`COc1cc(-c2nn(-c3cccc(NC(=O)c4ccc(Cl)c(C(F)(F)F)c4)c3)cc2-c2ccncc2)ccc1Cl`: the growth in [1] was 58.9%; in assay [2] it was 56.3%; in assay [3], 84.9%; in assay [4] it was 53%; in assay [5] it was 25.3%; in assay [6] it was 22.5%. Further, the growth in assay [7] was 1.5% (active); in assay [8], 23.3%; in assay [9], 59.5%; in assay [10] it was 69.4%.
